# High-throughput results as filed in PubChem.
# Most compounds without a hit are left out; they make up all but 17% or so of the library.
# TDP1 block = inhibitors of human tyrosyl-DNA phosphodiesterase TDP1 | recombinant TDP1, AlphaScreen DNA substrate cleavage | 350,000 compounds, 0.28% hits | Potency, µM (series often up to 130 µM), inactives show at the highest dose activity change, negative = inhibition, hits mostly inhibitors | Q9NUW8; further: on the % scale 0 is the no-effect control and ±100 the full control effect; nearly all actives have a fitted effect of over 40% in size
# Target sequence (Q9NUW8 whole entry, looked up): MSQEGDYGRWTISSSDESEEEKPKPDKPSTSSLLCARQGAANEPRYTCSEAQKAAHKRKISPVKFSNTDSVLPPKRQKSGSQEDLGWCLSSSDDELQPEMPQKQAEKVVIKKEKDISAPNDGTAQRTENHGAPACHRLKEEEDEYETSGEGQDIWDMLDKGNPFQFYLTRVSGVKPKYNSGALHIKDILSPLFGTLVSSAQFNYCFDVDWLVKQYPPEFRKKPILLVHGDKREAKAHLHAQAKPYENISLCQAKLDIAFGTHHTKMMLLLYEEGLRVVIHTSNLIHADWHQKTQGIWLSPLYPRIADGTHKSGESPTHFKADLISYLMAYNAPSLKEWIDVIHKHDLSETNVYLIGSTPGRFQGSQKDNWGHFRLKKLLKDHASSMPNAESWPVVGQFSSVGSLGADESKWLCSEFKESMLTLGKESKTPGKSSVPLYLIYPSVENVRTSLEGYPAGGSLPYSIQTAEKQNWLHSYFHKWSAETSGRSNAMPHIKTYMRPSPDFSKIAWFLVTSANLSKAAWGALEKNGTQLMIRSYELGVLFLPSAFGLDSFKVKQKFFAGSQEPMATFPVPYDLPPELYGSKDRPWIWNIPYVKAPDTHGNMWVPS
#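 Recombinant human Tdp1 (E. coli-expressed, 1 nM final) preincubated with compounds 15 min at room temperature, then 5'-biotin/3'-phosphotyrosine-FITC DNA substrate (15 nM final) added for 5 min. AlphaScreen beads (10 ug/ml final) added 10 min; cleavage lowers signal.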
# ClpP mod = qHTS Assay for Activators of ClpP. purified B. subtilis ClpP, FRET peptide cleavage, 20 min. Potency, µM (highest dose often 57.5 µM), for the others: at the top dose activity change, negative = active. 340,000 compounds, 1.9% hits. AID 651965, 2013; active means well fitted falling curve with a large enough effect; inconclusive means small, poorly fitted or top-dose-only effect; inactive means no such curve, though single readings can be large or run the other way; further: the source files actives as falling curves though it sought activators and does not explain the sign; nearly all actives have a fitted effect of over 65% in size
#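 Purified B. subtilis ClpP, 10 microg/mL final in Tris/HCl pH8 with KCl, BSA, glycerol and Tween-20, cleaved an Abz/nitrotyrosine-quenched decapeptide. Fluorescence (ex 320, em 430) was read at 0 and 20 min at room temperature. Delta was normalized to 5.8 microM ADEP and DMSO/no-enzyme controls.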
# DT40 TDP1 no CPT = qHTS for Inhibitors of human tyrosyl-DNA phosphodiesterase 1 (TDP1): qHTS in cells in absence of CPT. DT40 Tdp1-/- hTDP1 cells, no CPT, ATP luminescence, 48 h. Potency, µM (titrated, usually from 46.2 µM), for the others: top-dose activity change, negative = growth inhibition, actives largely listed as inhibitors. 420,000 compounds, 15% hits; further: on the % scale 0 is the no-effect control and ±100 the full control effect; nearly all actives have a fitted effect of over 55% in size
#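 Cells were dispensed at 400 per well, compounds added by pin tool, plates incubated ≥48 hr at 37 °C, then CellTiter-Glo added for 30 min at room temperature before luminescence reading. Line: DT40 Tdp1-/- complemented with hTDP1; camptothecin omitted.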
# DT40 TDP1 CPT = growth inhibition of DT40 Tdp1-/-;hTDP1 cells with camptothecin (screen for TDP1 inhibitors) | chicken DT40 Tdp1-/-;hTDP1 cells + 20 nM CPT, ATP luminescence, 48 h | Potency, µM (doses to about 46.2 µM), inactives show at the top dose activity change, negative = growth inhibition, most hits filed as inhibitors | 420,000 compounds, 12% hits | AID 686979; further: on the % scale 0 is the no-effect control and ±100 the full control effect; nearly all actives have a fitted effect of over 55% in size
#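 Chicken DT40 Tdp1-/- cells stably complemented with human TDP1 were seeded at 400 cells/well in medium containing 20 nM camptothecin, exposed to pin-transferred compounds, and grown at 37 °C for at least 48 hr. Viability was read as ATP luminescence.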
# Active calls of the source: *; ? = inconclusive; / = no result shown; [ ] = remark or other dose. Unless noted, the call rests on the fitted dose curve; in most records, active means well fitted curve in the direction sought with a large enough effect; inconclusive means small, poorly fitted or top-dose-only effect, or another doubt; inactive means no such curve, though single readings can be large; an effect the other way counts as inactive or inconclusive. Potency means the concentration at half of the fitted maximal effect.
SMILES,TDP1 block,ClpP mod,DT40 TDP1 no CPT,DT40 TDP1 CPT
O=C(c1cccc(S(=O)(=O)N2CCOCC2)c1)N(CCO)Cc1ccccc1,4%,-4%,0%,-23%
COc1cccc(C=NC=Nc2cccc(OC)c2)c1,/,/,-22%,0%
Cc1cc(Nc2ccccc2Cl)c2ccccc2n1,/,/,13µM*,23µM*
CCCN(CCC)CC(=O)Nc1cccc2c1OCO2,-2%,-2%,-8%,-16%
COc1ccc(NC(=O)Nc2cccc(OC)c2)cc1,/,-2%,-1%,-16%
CC(OC(=O)c1cccc(N(C)C)c1)C(=O)N1CCc2ccccc2C1 (centres undefined),4%,-4%,?,-14%
O=C(CN1C(=O)C2(SCC(=O)N2c2ccccc2)c2ccccc21)Nc1ccccc1C(F)(F)F (centres undefined),-3%,-3%,?,23µM*
Cc1ccc2c(c1)N(C(=O)CCC(=O)Nc1ccc(F)cc1F)CC(C)O2 (centres undefined),3%,0%,7.3µM*,5.2µM*
O=C(N/N=C/c1cc([N+](=O)[O-])ccc1O)NC12CC3CC(CC(C3)C1)C2,8%,1%,?,?
C=C(C(C)=O)C(O)c1ccccc1 (centres undefined),-3%,/,/,/
CC(=O)Nc1ccc(NC(=O)CCS(=O)(=O)c2ccc3c(c2)CC(=O)N3C)cc1,3%,-1%,-9%,-2%
CCn1cc(C(=O)O)c(=O)c2cc(F)c(N3CCN(S(=O)(=O)c4ccc(NC(=O)OC)cc4)CC3)cc21,?,18µM*,18µM*,18µM*
COCCCn1cnnc1SC(C)C(=O)Nc1ccc(S(=O)(=O)N2CCOCC2)cc1 (centres undefined),0%,0%,3%,2%
Cc1nnsc1C(=O)Oc1ccccc1Cl,-1%,0%,-18%,16%
COc1cc(OC)c(C2=NOC(C(=O)NCc3cccnc3)C2)cc1Cl (centres undefined),/,-12%,15µM*,?
Cc1ccc(N=Nc2c(=O)[nH]n3c(C)cc(C)nc23)cc1,4%,0%,-30%,-12%
COc1ccc(CCn2c(=N)c(C(=O)NCC3CCCO3)cc3c(=O)n4ccccc4nc32)cc1 (centres undefined),2%,-34%,8.2µM*,5.8µM*
CC(C)(C)OC(=O)[C@H](CCCCN)NC(=O)c1[nH]cnc1C(=O)N[C@@H](Cc1ccccc1)C(=O)OCc1ccccc1,5%,0%,-22%,?
CC(=O)n1nc(-c2ccccc2)nc1NCc1cccs1,0%,1%,-11%,5%
Cc1ccc(-c2nc(Nc3ccc(O)cc3)c3ccccc3n2)cc1,/,/,21µM*,?
COc1ccc(/C=C/C(=O)OCC(=O)NCc2ccccc2)cc1OC,2%,?,16µM*,21µM*
CCc1ccc(NC(=O)CC2C(=O)N(c3ccc(C)cc3)C(=O)N2CCc2ccncc2)cc1 (centres undefined),5%,-1%,23µM*,?
N#Cc1ccc(/C=C/C(=O)c2ccco2)cc1,-3%,1%,10µM*,9.2µM*
CC(=O)Nc1ccc(NC(=O)c2c(C)nn(Cc3ccccc3Cl)c2C)cc1,4%,/,-2%,6%
O=C1/C(=C/c2ccc(N3CCOCC3)o2)SC(=Nc2ccccc2)N1CCc1c[nH]c2ccccc12,10%,1%,2.1µM*,2.9µM*
SMILES,TDP1 block,ClpP mod,DT40 TDP1 no CPT,DT40 TDP1 CPT
CCN(C(=O)CN1C(=O)COc2ccc(S(=O)(=O)N3CCCCCC3)cc21)c1cccc(C)c1,10%,0%,?,?
COc1ccc(OC)c(C(=O)N2CCOc3ccc(C(C)(O)CN(C)C)cc3C2)c1 (centres undefined),/,/,-11%,9%[9.04 µM]
CCCNC(=O)c1ccc(N2CCC3(CC2)CC(c2ccccc2)=NO3)c(NC(=O)c2cccc(C)c2)c1,/,4%,?,8.2µM*
COc1cc(-c2cc3n(C)c(C)c(CCC(=O)NC4CCC(C)CC4)c(=O)n3n2)cc(OC)c1OC (centres undefined),5%,-8%,13µM*,15µM*
COc1ccc(N(CC(=O)N2CCc3ccccc32)S(=O)(=O)c2c(C)nn(C)c2C)cc1,3%,1%,?,?
CCN(C(=O)CSc1nc2n[nH]c(C)c2c(=N)n1-c1ccc(Cl)c(C)c1)c1cccc(C)c1,6%,?,21µM*,18µM*
CCn1c(=O)c(=O)n(CC)c2cc(N3CCCCC3)c(NC(=O)c3cccc(OC)c3)cc21,5%,-15%,-24%,-1%
Cc1cccc(Nc2c(-c3ccsc3)nc3nc(C)cc(C)n23)c1,2%,19%,?,?
Oc1cccc(Nc2ncnc3c2oc2ccccc23)c1,/,-3%,?,12µM*
O[Si](CCCN1CCCCC1)(c1ccc(F)cc1)C1CCCCC1 (centres undefined),10%[56.1 µM],0%,26µM*,?
COc1ccc(CNC(=O)c2cc3sccc3n2Cc2ccc(C)cc2)cc1,4%,-7%,-64%,-28%
CCOC(=O)[C@H]1[C@H]2COc3cc(OC)ccc3[C@@H]2N2C(=O)N(c3ccc(Cl)cc3)C(=O)[C@@]12C,/,-2%,?,18µM*
COc1ccc(CN(C)C[C@H]2OCCCC[C@@H](C)Oc3ccc(NS(C)(=O)=O)cc3C(=O)N([C@H](C)CO)C[C@@H]2C)cc1,/,-2%,-2%,-2%
CCc1cc(C(c2ccccn2)N2CCN(C)CC2)c(NC(=O)c2ccccc2)s1 (centres undefined),7%,4%,?,?
COc1ccc(C2(CNC(=O)C(=O)Nc3cccc(C(F)(F)F)c3)CCCC2)cc1OC,2%,-5%,18µM*,21µM*
COc1ccc(C(=O)NCC2(c3ccc(OC)c(OC)c3)CCCC2)cc1OC,/,-1%,?,?
Fc1ccc(-c2noc3ncnc(NC4CCCCC4)c23)cc1,-2%,1%,?,?
Cc1ccc(S(=O)(=O)c2c(Nc3cc(C)ccc3C)sc(C(=O)c3ccc4c(c3)OCO4)c2N)cc1,1%,-10%,7.3µM*,6.5µM*
COc1ccc(N2CCN(C(=O)c3cn(CC(C)C)c(=O)c4c3c3ccccc3n4C)CC2)cc1,9%,-23%,23µM*,?
Cc1ccc(N(CC(=O)N2CCN(c3cc(Cl)ccc3C)CC2)S(=O)(=O)c2c(C)noc2C)cc1,0%,-1%,9.2µM*,21µM*
CCC(C)C(NC(=O)C(Cc1ccc(O)cc1)NC(=O)OCc1ccccc1)C(=O)OC (centres undefined),/,2%,?,?
COc1cc(NC(=O)Cn2c(=O)oc3cc(S(=O)(=O)N4CCCCCC4)ccc32)cc(OC)c1,3%,-1%,21µM*,15µM*
COCCN(C(=O)COC(=O)c1cc(C)n(-c2ccccc2)c1C)c1c(N)n(Cc2ccccc2)c(=O)[nH]c1=O,6%[0.505 µM],-3%,?,3%
CCn1c(SCC(=O)Nc2cc(C)ccc2F)nnc1-c1ccccc1O,-1%,0%,?,?
